Pf growth 96h – P. falciparum growth inhibition at 96 hours; P. falciparum luciferase reporter growth, 96 h; Potency, µM (titrated, usually from 28.7 µM), without a hit: at the top dose activity change, negative = inhibition, usual class: inhibitors; 6.9% of 320,000 active; AID 504834; also: potency is read from the fitted curve at half-maximal effect; % is scaled to controls: 0 for no effect and ±100 for the full control effect
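Erythrocytes infected with luciferase-expressing P. falciparum were dispensed at 2% hematocrit and 0.05% parasitemia (final), then incubated with compounds 96 hours at 37 C in 5% CO2. Luminescence after detection reagent addition reported growth.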
HCMV antiviral – blocks human cytomegalovirus replication; 4.5% of 410,000 active; activity change, negative = inhibition, % at 57.5 µM; HFF cells, HCMV-luciferase reporter, 72 h; active compounds read low; in the data active = activity change below about -60%; inconclusive = no clear call, values can overlap the other calls; inactive = above about -39%; also: % is scaled to controls: 0 for no effect and ±100 for the full control effect
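HFF cells seeded 16 h at 37C, treated with compounds, infected with luciferase-reporter HCMV at MOI 1 PFU/cell; luciferase read at 72 h post infection, normalized to buffer-only and Salinomycin controls.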
Pf growth 48h – P. falciparum growth inhibition at 48 hours (one generation) | P. falciparum luciferase growth in erythrocytes, 48 h | Potency, µM (top dose mostly 28.7 µM), inactives show at the top dose activity change, negative = inhibition, hits mostly inhibitors | 5.9% of 310,000 active | AID 504832; also: potency is read from the fitted curve at half-maximal effect; % is scaled to controls: 0 for no effect and ±100 for the full control effect
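Erythrocytes infected with P. falciparum carrying an integrated firefly luciferase reporter (2% hematocrit, 0.1% parasitemia final) were exposed to compounds in RPMI 1640 with 0.5% Albumax at 37 C, 5% CO2. Growth inhibition was scored as reduced luminescence.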
Cycloheximide cs – affects cycloheximide protein synthesis inhibition readout, counter-screen; cell reporter, cycloheximide protein synthesis inhibition counterscreen; max response, %; 12% of 300,000 active; in the data active = max response mostly above about 13%, no sharp cut-off; inactive = mostly below about 14%; also: read at 38.3 µM for the half of the compounds with a filed dose; 0% is about no effect
Shiga toxin inh – blocks Shiga toxin action in Vero cells. Vero cells, Shiga toxin protein synthesis inhibition reporter. 9.2% of 290,000 active. inhibition, % at 38.7 µM; in the data active = inhibition mostly above about 28%, no sharp cut-off; inactive = mostly below about 43%; also: 0% is about no effect
Starred values were filed as active, the others as inactive; i = inactive; u = inconclusive; x = no result shown; [ ] = another dose, or the depositor's remark. Shown are actives, neighbours in structure and some others; about 20% of the full set was active somewhere. Unless noted, calls follow the shape of the dose curve; as a rule, active = well fitted inhibition curve with a large enough effect; inconclusive = small, poorly fitted or top-dose-only effect, or another doubt; inactive = no such curve, though single readings can be large or run the other way.

SMILES	Pf growth 96h	HCMV antiviral	Pf growth 48h	Cycloheximide cs	Shiga toxin inh
CC(C)c1ccc2oc(=O)cc(CN3CCN(c4ccc(F)cc4)CC3)c2c1	x	1.1	13.1µM*	0.7	-13.2
COc1cc2c(cc1OC)[C@@H]1O[C@](c3ccsc3)(C2)Oc2cc(C)n(-c3ccccc3)c(=O)c21	1.51µM*	x	2.2%[5.75 µM]	-1.4	i
CCOc1ccc(C(=O)N2CCCCC2CCN2CCOCC2)cc1 (centres undefined)	x	9.4	x	x	x
Cc1cccc2sc(N(Cc3cccnc3)C(=O)C3CCCCC3)nc12	x	-39.3	x	x	x
CCC(COC)Oc1cc(NCc2ccccc2)c2ncn(C(C)C)c2c1 (centres undefined)	u	-13.2	4.15µM*	x	x
Cc1ccc(C(c2c(C)n(C)n(-c3ccccc3)c2=O)c2c(C)n(C)n(-c3ccccc3)c2=O)s1	u	-27.8	u	0.6	25.3
CNc1oc(/C=C/c2ccccc2)nc1C#N	256.2%	45.0	260.7%	78.4*	121.8*
CC1CCCCN1C(=O)CSc1nc2ccsc2c(=O)n1Cc1ccccn1 (centres undefined)	69.6%	19.4	38.4%	13.9	39.9*
CN1C=C/C(=C\c2cc[n+](C)c3ccccc23)c2ccccc21	11.7µM*	-99.9*	u	-3.4	-17.1
S=C(NCCc1ccccc1)N1CCN(C(=S)NCCc2ccccc2)CC1	17.5%	-22.7	-12.8%	x	x
O=C(CN(Cc1ccccc1Cl)C(=O)c1csnn1)NCCc1ccccc1	12.6%	-13.6	9.8%	-7.8	-17.2
CC[C@H](C)[C@H](NC(=O)[C@H](CCC(=O)O)NC(=O)[C@H](CC(N)=O)NC(=O)[C@@H](N)[C@@H](C)O)C(=O)N[C@H](C(=O)N[C@@H](CCC(=O)O)C(=O)N[C@@H](CCC(=O)O)C(=O)N[C@@H](CCC(N)=O)C(=O)N[C@@H](Cc1ccc(O)cc1)C(=O)N[C@H](C(=O)N1CCC[C@H]1C(=O)N[C@@H](CCC(N)=O)C(=O)N[C@@H](CO)C(=O)N[C@@H](CC(C)C)C(=O)N[C@@H](C)C(=O)N[C@H](C(=O)N[C@@H](CC(C)C)C(=O)N[C@@H](CCC(=O)O)C(=O)N[C@@H](CO)C(=O)N[C@H](C(=O)N[C@@H](Cc1ccccc1)C(=O)N[C@@H](CCC(N)=O)C(=O)N[C@@H](CCC(=O)O)C(=O)N[C@@H](CC(C)C)C(=O)NCC(=O)N[C@@H](CCCCN)C(=O)N[C@@H](CC(C)C)C(=O)N[C@H](C(=O)NCC(=O)N1CCC[C@H]1C(=O)N[C@@H](CC(N)=O)C(=O)N[C@@H](CO)C(=O)N[C@@H](CCC(N)=O)C(=O)O)[C@@H](C)O)C(C)C)[C@@H](C)O)[C@@H](C)O)C(C)C	x	x	x	-3.0	-7.2
CCOc1ccc(Nc2ncnc3c2c(-c2ccccc2)cn3-c2cccc(C)c2)cc1	x	-14.0	x	x	x
COc1ccccc1OCc1cc(C(=O)NCc2ccc(N3CCCC3=O)cc2)no1	-10.8%	-28.2	u	41.7*	18.5
Cc1cccc(/C=N/NC(=O)c2cc(-c3cccnc3)nc3ccccc23)c1	u	u	u	-0.7	9.1
CCOc1ccc(NC(=O)CC2S/C(=N/N=C3CCCCCC3)NC2=O)cc1 (centres undefined)	u	9.5	u	-1.7	1.0
CCc1nc(OCC(=O)c2ccccc2)c(C#N)c2c1COC(C)(C)C2	11.7µM*	-37.6	x	1.1	-9.9
N/C(=N\OC(=O)Cc1ccc(Cl)cc1)c1ccccn1	-7.2%	64.0	x	19.9*	31.5
O=C(Nc1ncc([N+](=O)[O-])s1)c1cccc([N+](=O)[O-])c1	0.0%	-99.3*	-45.3%	42.9*	105.0*
O=C(NCc1ccccc1)c1nc(-c2ccc(Cl)cc2)n2c1CCCCC2	x	-14.8	x	x	x
Cc1ccc(-c2csc(N3CCN(CCCn4c(C(F)(F)F)nc5ccccc54)CC3)n2)cc1	u	u	u	-0.9	6.5
CCn1c(COc2ccc(=O)n(-c3ccccc3)n2)nnc1SCc1ccc(C)cc1	u	-14.1	u	-3.7	-6.0
Cn1c(=O)cc(OCC(=O)NCc2cccs2)c2ccccc21	u	116.7	0.0%	17.8	50.6*
COc1ccc(-c2nc(CS(=O)CC(=O)NC3CCCc4ccccc43)c(C)o2)cc1OC (centres undefined)	u	17.2	x	-7.1	-16.4
CCN(CC(=O)NCc1ccc(F)cc1)CC(O)COCc1cccc(OC)c1 (centres undefined)	-29.8%	-3.0	-6.1%	-1.7	3.2
SMILES	Pf growth 96h	HCMV antiviral	Pf growth 48h	Cycloheximide cs	Shiga toxin inh
Cc1oc2c(c1C(=O)NCc1cccc(Br)c1)C1=NCCN1C=N2	x	-5.2	x	x	x
CC(C)(C)NC(=O)C(c1cccs1)N(Cc1ccc(F)cc1)C(=O)c1csnn1 (centres undefined)	33.2%	2.0	9.28µM*	1.2	-5.6
COc1ccc(N2CCN(c3oc(COc4ccc(Cl)cc4)nc3C#N)CC2)cc1	u	-26.2	u	8.1	-1.6
C(=N\Nc1nn[nH]n1)/c1ccccc1	12.5%	-8.0	x	-3.2	-7.1
CC1(Cc2ccc(Cl)cc2)C(=O)Nc2ccc(-c3ccc(F)c(Cl)c3)cc21 (centres undefined)	x	29.1	x	x	x
COC(=O)C1Cc2ccccc2CN1S(=O)(=O)c1ccc(F)cc1 (centres undefined)	1.31µM*	5.4	-8.1%	-0.9	14.6

Screening data from PubChem.
